{"source": "PubChem BioAssay (NCATS)", "key": {"[1]": {"target": "Endonuclease 4 (Escherichia coli (strain K12)) (UniProt P0A6C1)", "test": "Counterscreen for APE1 Inhibitors: qHTS Validation Assay for Inhibitors of Endonuclease IV (AID 1708); also: potency is read from the fitted curve at half-maximal effect", "how_it_was_run": "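Cleavage of a quenched abasic-site DNA duplex (50 nM, 5'-TAMRA, 3'-BHQ-2) by 2 nM enzyme is followed as fluorescence increase. Compounds are preincubated with enzyme 15 min at room temperature before substrate addition.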"}, "[2]": {"target": "ATP-dependent DNA helicase Q1 (Homo sapiens) (UniProt P46063)", "sequence (P46063 whole entry, looked up)": "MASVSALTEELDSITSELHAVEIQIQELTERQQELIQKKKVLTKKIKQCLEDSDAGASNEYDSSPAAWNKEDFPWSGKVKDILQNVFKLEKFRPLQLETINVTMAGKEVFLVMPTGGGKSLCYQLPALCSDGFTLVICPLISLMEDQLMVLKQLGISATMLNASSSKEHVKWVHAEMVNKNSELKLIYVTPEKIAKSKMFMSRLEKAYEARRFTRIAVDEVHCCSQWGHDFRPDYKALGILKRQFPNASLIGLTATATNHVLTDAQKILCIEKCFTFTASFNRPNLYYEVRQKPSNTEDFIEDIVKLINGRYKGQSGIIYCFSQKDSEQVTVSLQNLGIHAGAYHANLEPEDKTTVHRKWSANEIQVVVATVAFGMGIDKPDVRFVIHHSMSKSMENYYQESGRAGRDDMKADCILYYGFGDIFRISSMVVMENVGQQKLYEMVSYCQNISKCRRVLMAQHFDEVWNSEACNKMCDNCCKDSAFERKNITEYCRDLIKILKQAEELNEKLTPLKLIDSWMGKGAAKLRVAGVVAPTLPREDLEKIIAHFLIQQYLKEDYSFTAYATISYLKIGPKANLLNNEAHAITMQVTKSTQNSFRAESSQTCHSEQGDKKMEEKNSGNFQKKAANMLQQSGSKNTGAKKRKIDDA", "test": "qHTS Validation Assay for Inhibitors of RecQ-Like Dna Helicase 1 (RECQ1) (AID 2353)", "how_it_was_run": "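50 nM RECQ1T1 preincubated 15 min with compound in Tris pH 8.0 buffer with MgCl2, DTT, Tween-20 and 2.5 ug/ml poly(dI-dC); started with 200 nM TAMRA/BHQ-2 forked duplex and 2 mM ATP. Unwinding read as fluorescence (525/598 nm), two reads 2 h apart.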"}, "[3]": {"test": "Quantitative high throughput screen for delayed death inhibitors of the malarial parasite plastid, 96 hour incubation (AID 488745);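 also: luciferase-expressing P. falciparum in erythrocytes at 2% hematocrit and 0.1% parasitemia; series mostly up to about 29 µM; nearly all actives have a fitted effect of over 70% in size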", "how_it_was_run": "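Growth of reporter-bearing P. falciparum in red cells is measured after 96 h with compound, covering two erythrocytic cycles. Luminescence from the integrated luciferase serves as the growth signal.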"}, "[4]": {"target": "Thyrotropin receptor (Homo sapiens) (UniProt P16473)", "sequence (P16473 whole entry, looked up)": "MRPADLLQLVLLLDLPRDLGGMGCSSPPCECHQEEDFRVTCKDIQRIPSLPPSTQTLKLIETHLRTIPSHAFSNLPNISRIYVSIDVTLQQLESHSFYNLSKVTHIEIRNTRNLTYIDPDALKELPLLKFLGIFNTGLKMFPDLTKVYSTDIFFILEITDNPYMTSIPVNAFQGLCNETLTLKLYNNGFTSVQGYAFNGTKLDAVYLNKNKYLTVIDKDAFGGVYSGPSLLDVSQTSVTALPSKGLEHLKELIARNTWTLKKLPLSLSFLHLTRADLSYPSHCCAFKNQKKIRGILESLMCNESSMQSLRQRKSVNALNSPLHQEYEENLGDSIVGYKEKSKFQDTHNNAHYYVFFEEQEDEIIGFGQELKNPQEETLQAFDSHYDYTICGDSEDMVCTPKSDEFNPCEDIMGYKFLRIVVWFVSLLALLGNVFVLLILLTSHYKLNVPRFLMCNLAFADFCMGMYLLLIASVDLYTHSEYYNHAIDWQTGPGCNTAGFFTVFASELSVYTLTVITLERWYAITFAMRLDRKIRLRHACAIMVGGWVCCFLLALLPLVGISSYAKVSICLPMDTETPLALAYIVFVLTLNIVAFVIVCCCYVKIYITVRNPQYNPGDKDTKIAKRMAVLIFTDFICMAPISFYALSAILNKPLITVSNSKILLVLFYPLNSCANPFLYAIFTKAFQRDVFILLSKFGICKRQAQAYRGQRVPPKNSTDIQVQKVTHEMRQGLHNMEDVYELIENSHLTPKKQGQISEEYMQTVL", "test": "qHTS Assay for Antagonists of the Thyroid Stimulating Hormone Receptor (AID 488980); also: series mostly up to about 58 µM", "how_it_was_run": "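Inhibition of TSH-stimulated cAMP accumulation was quantified by homogeneous time-resolved FRET in TSHR-transfected HEK293 cells. Agonist: TSH, 4 nM final (EC80).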"}, "[5]": {"target": "Thyroid hormone receptor beta (Homo sapiens) (UniProt P10828)", "sequence (P10828 whole entry, looked up)": "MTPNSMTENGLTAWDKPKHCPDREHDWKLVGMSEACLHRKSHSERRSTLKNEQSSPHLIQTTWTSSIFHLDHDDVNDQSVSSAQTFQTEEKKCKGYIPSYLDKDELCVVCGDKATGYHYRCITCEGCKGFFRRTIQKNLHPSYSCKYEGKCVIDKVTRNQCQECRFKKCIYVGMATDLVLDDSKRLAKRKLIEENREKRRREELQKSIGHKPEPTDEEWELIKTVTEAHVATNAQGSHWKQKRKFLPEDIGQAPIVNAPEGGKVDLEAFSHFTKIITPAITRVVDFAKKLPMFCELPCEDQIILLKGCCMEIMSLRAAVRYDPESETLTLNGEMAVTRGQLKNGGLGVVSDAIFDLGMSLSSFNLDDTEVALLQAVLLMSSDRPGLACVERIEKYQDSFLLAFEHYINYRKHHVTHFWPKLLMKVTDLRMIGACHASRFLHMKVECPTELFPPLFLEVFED", "test": "qHTS assay for small molecule agonists of thyroid hormone receptor beta signaling (AID 588545; calls by dose curve)", "how_it_was_run": "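Agonist-mode beta-lactamase reporter assay, HEK 293 cells, 2% charcoal/dextran FBS; cells plated 4 hrs, compound 18 hrs at 37 C, CCF4 2 hrs RT. Normalized to 10 nM T3 (100%) and DMSO (0%); Hill fit gives EC50, efficacy.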"}, "[6]": {"target": "Rap guanine nucleotide exchange factor 4 (Homo sapiens) (UniProt Q8WZA2)", "sequence (Q8WZA2 whole entry, looked up)": "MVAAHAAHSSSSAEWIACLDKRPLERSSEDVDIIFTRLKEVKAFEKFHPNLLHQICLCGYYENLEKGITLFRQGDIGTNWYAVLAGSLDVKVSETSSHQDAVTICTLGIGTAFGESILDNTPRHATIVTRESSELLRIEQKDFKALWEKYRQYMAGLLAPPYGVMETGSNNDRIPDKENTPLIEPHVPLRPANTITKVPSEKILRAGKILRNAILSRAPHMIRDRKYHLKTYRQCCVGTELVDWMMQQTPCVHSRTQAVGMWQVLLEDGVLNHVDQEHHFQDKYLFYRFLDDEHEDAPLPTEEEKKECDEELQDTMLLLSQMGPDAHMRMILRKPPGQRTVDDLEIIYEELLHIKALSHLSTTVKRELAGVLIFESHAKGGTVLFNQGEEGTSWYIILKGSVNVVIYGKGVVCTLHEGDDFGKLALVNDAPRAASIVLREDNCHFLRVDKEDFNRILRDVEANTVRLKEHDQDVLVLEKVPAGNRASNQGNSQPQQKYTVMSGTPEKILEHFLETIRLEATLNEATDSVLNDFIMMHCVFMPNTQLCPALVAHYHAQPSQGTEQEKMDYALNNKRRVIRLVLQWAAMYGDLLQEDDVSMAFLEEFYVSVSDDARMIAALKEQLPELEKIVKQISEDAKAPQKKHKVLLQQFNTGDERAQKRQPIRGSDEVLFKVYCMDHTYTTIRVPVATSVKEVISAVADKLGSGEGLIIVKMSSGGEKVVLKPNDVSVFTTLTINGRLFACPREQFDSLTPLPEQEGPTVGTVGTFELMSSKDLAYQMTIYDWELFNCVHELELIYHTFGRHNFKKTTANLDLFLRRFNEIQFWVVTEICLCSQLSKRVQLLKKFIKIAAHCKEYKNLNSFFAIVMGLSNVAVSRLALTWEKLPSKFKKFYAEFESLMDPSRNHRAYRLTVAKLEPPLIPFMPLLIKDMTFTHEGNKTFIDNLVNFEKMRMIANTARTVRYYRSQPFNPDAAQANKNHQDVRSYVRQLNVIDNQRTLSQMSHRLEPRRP", "test": "Confirmatory qHTS for antagonist of cAMP-regulated guanine nucleotide exchange factor 4 (EPAC2) (AID 1645885); also: nearly all actives have a fitted effect of over 25% in size"}, "[7]": {"test": "qHTS for differential inhibitors of proliferation of Plasmodium falciparum line D10 (AID 1877);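 also: parasites grown with compound for 72 h before DNA staining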; also: potency is read from the fitted curve at half-maximal effect"}, "[8]": {"target": "Voltage-gated inwardly rectifying potassium channel KCNH2 (Homo sapiens) (UniProt Q12809)", "sequence (Q12809 whole entry, looked up)": "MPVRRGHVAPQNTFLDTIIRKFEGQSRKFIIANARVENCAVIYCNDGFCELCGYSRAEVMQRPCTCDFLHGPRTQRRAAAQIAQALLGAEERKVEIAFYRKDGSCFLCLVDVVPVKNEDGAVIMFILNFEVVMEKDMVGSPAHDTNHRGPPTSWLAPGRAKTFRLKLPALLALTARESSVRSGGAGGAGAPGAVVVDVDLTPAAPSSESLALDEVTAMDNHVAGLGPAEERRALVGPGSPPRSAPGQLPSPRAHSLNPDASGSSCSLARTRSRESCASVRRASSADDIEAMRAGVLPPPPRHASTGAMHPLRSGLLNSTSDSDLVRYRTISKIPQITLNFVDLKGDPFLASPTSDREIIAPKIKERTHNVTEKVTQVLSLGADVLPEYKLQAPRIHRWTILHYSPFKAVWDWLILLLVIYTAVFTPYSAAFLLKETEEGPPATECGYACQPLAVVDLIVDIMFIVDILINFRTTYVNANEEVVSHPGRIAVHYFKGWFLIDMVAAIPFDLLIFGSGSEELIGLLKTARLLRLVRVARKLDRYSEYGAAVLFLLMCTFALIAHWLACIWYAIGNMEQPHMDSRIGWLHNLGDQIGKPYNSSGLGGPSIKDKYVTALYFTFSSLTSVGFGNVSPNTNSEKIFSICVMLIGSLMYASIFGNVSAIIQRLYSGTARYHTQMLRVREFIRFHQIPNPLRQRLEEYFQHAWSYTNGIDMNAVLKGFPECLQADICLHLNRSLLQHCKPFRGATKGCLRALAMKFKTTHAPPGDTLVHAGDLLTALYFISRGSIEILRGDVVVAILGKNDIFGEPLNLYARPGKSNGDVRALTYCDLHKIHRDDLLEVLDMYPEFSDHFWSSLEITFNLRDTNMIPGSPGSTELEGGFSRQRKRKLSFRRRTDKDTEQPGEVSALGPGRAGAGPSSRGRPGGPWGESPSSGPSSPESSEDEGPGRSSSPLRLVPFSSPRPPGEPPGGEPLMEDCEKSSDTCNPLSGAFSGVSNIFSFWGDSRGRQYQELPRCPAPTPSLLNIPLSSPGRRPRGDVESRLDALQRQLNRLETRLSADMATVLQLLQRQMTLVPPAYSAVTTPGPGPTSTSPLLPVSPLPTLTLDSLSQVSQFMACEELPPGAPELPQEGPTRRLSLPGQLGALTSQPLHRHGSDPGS", "test": "qHTS Assay for Small Molecule Inhibitors of the Human hERG Channel Activity (AID 588834);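 also: lower thallium flux fluorescence means stronger hERG block; nearly all actives have a fitted effect of over 50% in size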; also: potency is read from the fitted curve at half-maximal effect; as to activity change, negative = inhibition: top concentration of the series differs between compounds", "how_it_was_run": "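Blockade is seen as reduced FluxOR thallium-flux fluorescence in U2OS cells expressing hERG from a BacMam construct, in Opti-MEM with 2% FCS. Concentration-response data fitted to the Hill equation for AC50.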"}, "[9]": {"test": "Cell Viability - LYMP2-024 (AID 988); also: nearly all actives have a fitted effect of over 60% in size", "how_it_was_run": "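Acute toxicity is measured as concentration-dependent loss of intracellular ATP in a human lymphoblastoid line treated 24 hours at 37 C. Luciferase luminescence quantifies ATP; AC50 values come from standard Hill-equation modelling.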"}, "[10]": {"test": "Cell Viability - LYMP1-002 - Assay at 24 hr (AID 993)", "how_it_was_run": "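qHTS, LYMP1-002 lymphoblastoid, 24 h cpd, 37 C, CellTiter-Glo ATP luminescence; AC50 via Hill eq.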"}, "[11]": {"target": "Peroxisome proliferator-activated receptor gamma (Homo sapiens) (UniProt P37231)", "test": "qHTS assay for small molecule agonists of peroxisome proliferator-activated receptor gamma signaling (AID 588536; active = well fitted curve in the direction sought with a large enough effect in the signal ratio, with a control signal flat, not every such curve was filed as active; the % refers to the signal ratio)", "how_it_was_run": "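HEK293 UAS-bla reporter line, 1% charcoal/dextran FBS; titration, 16 h, 37 C; CCF4 loading 2 h RT; fluorescence 460/530 nm. Normalized to rosiglitazone 2 uM = 100%, DMSO = 0%.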"}, "[12]": {"target": "Nuclear receptor ROR-gamma (Homo sapiens) (UniProt P51449)", "test": "qHTS assay for small molecule antagonists of the retinoid-related orphan receptor gamma (ROR-gamma) signaling pathway (AID 651802);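 also: CHO cells with doxycycline-induced ROR-gamma expression; luciferase reporter luminescence driven by ROR response element; series mostly up to about 92 µM; nearly all actives have a fitted effect of over 60% in size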", "how_it_was_run": "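Antagonism is scored as a fall in luminescence from a RORE-luciferase reporter in CHO cells expressing ROR under a TET-inducible promoter, measured 16hr after doxycycline induction in the presence of compound.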"}, "[13]": {"target": "Nuclear receptor subfamily 1 group I member 2 (Homo sapiens) (UniProt O75469)", "sequence (O75469 whole entry, looked up)": "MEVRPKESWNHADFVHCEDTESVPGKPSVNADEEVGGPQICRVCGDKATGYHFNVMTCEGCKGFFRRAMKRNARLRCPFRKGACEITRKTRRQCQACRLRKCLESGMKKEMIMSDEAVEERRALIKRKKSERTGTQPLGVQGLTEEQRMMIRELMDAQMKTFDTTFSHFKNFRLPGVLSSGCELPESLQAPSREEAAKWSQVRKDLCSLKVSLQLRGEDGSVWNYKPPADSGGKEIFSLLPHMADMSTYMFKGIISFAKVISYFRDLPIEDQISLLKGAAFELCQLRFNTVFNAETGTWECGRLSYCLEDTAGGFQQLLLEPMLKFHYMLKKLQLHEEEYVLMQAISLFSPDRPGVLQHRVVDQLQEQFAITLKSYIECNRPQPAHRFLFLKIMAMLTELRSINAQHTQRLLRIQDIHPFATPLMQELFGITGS", "test": "Dual reporter qHTS for agonist of Pregnane X Receptor (hPXR) against the NCATS DSHEA and TCM libraries: Luminescence readout (AID 1920059)", "how_it_was_run": "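hPXR-Luc HepG2 cells, 2000/well in 5% charcoal-stripped FBS medium, attached 5 h, then exposed 24 h at 37C to compounds. Viability by CellTiter-Fluor, then luciferase luminescence with ONE-Glo.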"}, "[14]": {"target": "Cytochrome P450 2D6 (Homo sapiens) (UniProt P10635)", "sequence (P10635 whole entry, looked up)": "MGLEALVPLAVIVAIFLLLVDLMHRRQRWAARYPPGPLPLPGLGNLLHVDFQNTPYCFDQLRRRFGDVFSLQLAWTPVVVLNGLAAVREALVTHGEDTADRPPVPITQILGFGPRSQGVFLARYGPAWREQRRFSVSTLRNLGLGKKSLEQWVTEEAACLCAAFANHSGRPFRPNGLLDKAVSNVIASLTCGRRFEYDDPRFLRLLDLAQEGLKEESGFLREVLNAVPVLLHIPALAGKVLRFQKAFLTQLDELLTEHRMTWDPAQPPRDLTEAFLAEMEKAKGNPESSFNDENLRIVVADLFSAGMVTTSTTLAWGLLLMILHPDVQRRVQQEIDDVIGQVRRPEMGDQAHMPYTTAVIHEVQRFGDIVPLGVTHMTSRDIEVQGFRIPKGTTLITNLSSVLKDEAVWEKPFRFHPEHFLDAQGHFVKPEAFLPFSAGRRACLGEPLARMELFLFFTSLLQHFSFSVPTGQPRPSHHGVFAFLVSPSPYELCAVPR", "test": "qHTS for inhibitors of CYP2D6 against the NCATS DSHEA and TCM libraries (AID 1919972)", "how_it_was_run": "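Steps: enzyme plus luciferin substrate dispensed; test substances pinned; 15 min RT; 1x NADPH regenerating solution added, 30–45 min RT protected from light; detection reagent, 30 min RT; luminescence measured. Minus-enzyme wells as background.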"}, "[15]": {"target": "Cytochrome P450 2C19 (Homo sapiens) (UniProt P33261)", "test": "qHTS for inhibitors of CYP2C19 against the NCATS DSHEA and TCM libraries (AID 1919974);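 also: luminescence from luciferin released by CYP2C19 oxidation of a pro-luciferin substrate; potency is read from the fitted curve at half-maximal effect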", "how_it_was_run": "(§1)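 Light output from converted D-luciferin reports remaining CYP activity. Compounds preincubate with enzyme and substrate for 15 min; NADPH regeneration (1x final) runs the reaction for 30-45 min.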"}, "[16]": {"target": "Cytochrome P450 2C9 (Homo sapiens) (UniProt P11712)", "test": "qHTS for inhibitors of CYP2C9 against the NCATS DSHEA and TCM libraries (AID 1919973)", "how_it_was_run": "as §1"}}, "note": "Values without a mark were called inactive. Inconclusive results are not listed. Where a call stands in place of a potency, no number is given. The source made the active and inactive calls. Unless noted, calls follow the shape of the dose curve; as a rule, active = well fitted curve in the direction sought with a large enough effect; inconclusive = small, poorly fitted or top-dose-only effect, or another doubt; inactive = no such curve, though single readings can be large; an effect the other way counts as inactive or inconclusive.", "data": [{"smiles": "C[C@]12CC[C@@H](O)CC1CCC1C2CC[C@]2(C)C(=O)CC[C@@H]12", "note": "(stereo partly specified)", "values": [{"measurement": "Potency", "setting": "[1]", "value": "inactive"}, {"measurement": "outcome", "setting": "[2]", "value": "inactive"}, {"measurement": "Potency", "setting": "[3]", "value": "inactive"}, {"measurement": "outcome", "setting": "[4]", "value": "inactive"}]}, {"smiles": "N.N.N.N.N.N.N.N.N.N.N.N.N.N.O.O.[Cl-].[Cl-].[Cl-].[Cl-].[Cl-].[Cl-].[Ru].[Ru].[Ru]", "values": [{"measurement": "Potency", "setting": "[1]", "value": "28.2 µM (active)"}]}, {"smiles": "O=C(O)C1C2CCC(O2)C1C(=O)O", "note": "(stereo unspecified)", "values": [{"measurement": "Potency", "setting": "[1]", "value": "inactive"}, {"measurement": "outcome", "setting": "[2]", "value": "inactive"}, {"measurement": "Potency", "setting": "[3]", "value": "inactive"}, {"measurement": "outcome", "setting": "[4]", "value": "inactive"}, {"measurement": "outcome", "setting": "[5]", "value": "inactive"}]}, {"smiles": "Nc1c(Br)cc2c3c(cccc13)-c1ccccc1-2", "values": [{"measurement": "activity change, negative = inhibition", "setting": "[6]", "value": "2.51% [at 12.7 µM]"}]}, {"smiles": "C[C@@H]1O[C@@H](O[C@H]2C[C@@H](O)[C@]3(CO)[C@H]4[C@H](O)C[C@]5(C)[C@@H]([C@@H]6COC(=O)C6)CC[C@]5(O)[C@@H]4CC[C@]3(O)C2)[C@H](O)[C@H](O)[C@H]1O", "values": [{"measurement": "Potency", "setting": "[1]", "value": "inactive"}, {"measurement": "Potency", "setting": "[7]", "value": "inactive"}, {"measurement": "outcome", "setting": "[2]", "value": "inactive"}, {"measurement": "Potency", "setting": "[3]", "value": "inactive"}, {"measurement": "outcome", "setting": "[4]", "value": "inactive"}, {"measurement": "Potency", "setting": "[8]", "value": "inactive"}]}, {"smiles": "COC1=CC(=O)O[C@@H](/C=C/c2ccc3c(c2)OCO3)C1", "values": [{"measurement": "Potency", "setting": "[9]", "value": "inactive"}, {"measurement": "Potency", "setting": "[10]", "value": "inactive"}, {"measurement": "outcome", "setting": "[11]", "value": "inactive"}, {"measurement": "outcome", "setting": "[5]", "value": "inactive"}, {"measurement": "Potency", "setting": "[8]", "value": "inactive"}, {"measurement": "Potency", "setting": "[12]", "value": "inactive"}, {"measurement": "Potency", "setting": "[13]", "value": "inactive"}]}, {"smiles": "CN1C[C@H](C(=O)N[C@]2(C)O[C@@]3(O)C4CCCN4C(=O)[C@H](Cc4ccccc4)N3C2=O)C[C@@H]2c3cccc4[nH]cc(c34)C[C@H]21", "note": "(stereo partly specified)", "values": [{"measurement": "Potency", "setting": "[7]", "value": "4.47 µM (active)"}, {"measurement": "Potency", "setting": "[8]", "value": "11.2 µM (active)"}]}, {"smiles": "CC[C@@H]1CN2CC[C@]3(C(=O)Nc4ccccc43)[C@@H]2C[C@@H]1/C(=C\\OC)C(=O)OC", "values": [{"measurement": "Potency", "setting": "[14]", "value": "inactive"}, {"measurement": "Potency", "setting": "[15]", "value": "11.2 µM (active)"}]}, {"smiles": "CCCCCCCCCCCCCCCCCCCC(=O)O", "values": [{"measurement": "Potency", "setting": "[14]", "value": "inactive"}, {"measurement": "Potency", "setting": "[16]", "value": "15.8 µM (active)"}, {"measurement": "Potency", "setting": "[13]", "value": "inactive"}]}]}
